Results taken from PubChem BioAssay (Tox21).
Results filed as inconclusive are left out. Entries that show only a call come without a potency. Values without a mark were called inactive. The source made the active and inactive calls. Calls come from the whole dose curve; as a rule, active = well fitted cell-killing curve with a large enough effect in the repeat runs; inconclusive = weak or mixed curves, or effect the other way; inactive = flat fitted curve, though single readings scatter.
Potency is the fitted concentration of half-maximal effect.

Experiment: qHTS RealTime-Glo MT Cell Viability Assay in HEK293 cells - 32 hour (AID 1224868); note: nearly all actives have a fitted effect of over 50% in size; for activity change, negative = cytotoxic: top concentration of the series differs between compounds
Conditions: RealTime-Glo luminescence; series mostly up to 76.8 µM
Source text: National Center for Advancing Translational Sciences [NCATS]
NIH Chemical Genomics Center [NCGC]
U.S. Environmental Protection Agency [EPA]
National Institutes of Environmental Health Sciences [NIEHS]
National Toxicology Program [NTP]
U.S. Food and Drug Administration [FDA]
Measure of cell viability is critical in the cell-base assay. Analysis of cell viability is necessary for the characterization of cell responses to cytotoxic drugs and environmental stress. A RealTime-Glo MT Cell Viability Assay to monitor cell viability in real time of continues cell culture during 40 hours of compound treatment was used to screen Tox21 10K library compounds in Hek293 cells. The RealTime-Glo MT Cell Viability Assay is a nonlytic, homogeneous, bioluminescent method to measure cell viability in real time using a simple, plate-based method. The assay involves adding NanoLuc luciferase and a cell-permeant prosubstrate to cells in culture. Viable cells reduce the proprietary prosubstrate to generate a substrate for NanoLuc luciferase. This substrate diffuses from cells into the surrounding culture medium, where it is rapidly used by the NanoLuc Enzyme to produce a luminescent signal. The signal correlates with the number of viable cells, making the assay well suited for cytotoxicity studies.
Tox21 Assay Protocol Summary:
The mixture of Hek293 cell suspension and reagents were dispensed at 600cells/6 ul/well in 1536-well tissue culture treated black solid bottom plates using a Multidrop dispenser. After the assay plates were incubated at a 37 C/5% CO2 incubator for 5 hours, 23 nL of compounds dissolved in DMSO, positive and negative controls was transferred to the assay plate by a pintool work station. The plates were incubated at 37 C for 40 hours. The luminescence intensity were measured at 0h, 8h, 16h, 24h, 32h and 40h time points using ViewLux plate reader during compound treatment.
With `Nc1c(Br)cc([N+](=O)[O-])cc1Br` the Potency was “inactive”.
For `C=Cc1ccc(O)c(OC)c1`, the Potency was “inactive”.
In the case of `Cc1ccc2n[nH]nc2c1`, the Potency is reported as “inactive”.
With `CO[Si](OC)(c1ccccc1)c1ccccc1` the Potency was “inactive”.
`CCCCCCCCCCCCS(=O)(=O)Cl` gave an activity change, negative = cytotoxic of 18.8% [at 15.8 µM].
With `CCN(CCC#N)c1ccc(N=Nc2ccc([N+](=O)[O-])cc2)cc1` the Potency was “inactive”.
In the case of `Cc1ccc2nc(-c3ccc(N)cc3)sc2c1S(=O)(=O)O`, the Potency is reported as “inactive”.
With `CCCCCN=C(N)N/N=C/c1c[nH]c2ccc(OC)cc12` the Potency was 4.25 µM (active).
With `O=C(c1ccccc1)c1ccc(Cl)cc1` the Potency was “inactive”.
For `N#Cc1nc(Cl)c(Cl)c(Cl)c1Cl`, the Potency was 2.19 µM (active).
In the case of `C/C=C/C(=O)C1=C(C)C=CCC1(C)C`, the Potency is reported as “inactive”.
With `CN(C)CCOc1ccc(/C(=C(/CCCl)c2ccccc2)c2ccccc2)cc1` the Potency was 36.4 µM (active).
For `Oc1ccc2c(c1)CCC2`, the Potency was “inactive”.
For `Clc1nc(C(Cl)(Cl)Cl)c(Cl)c(Cl)c1Cl`, the Potency was “inactive”.
For `Cc1cc(C)c(O)c(C(C)(C)C)c1`, the Potency was “inactive”.
For `C/C=C/C(=O)OCC(C)C`, the Potency was “inactive”.
For `CC(C)(C)c1cc(CCC(=O)OCCSCCOC(=O)CCc2cc(C(C)(C)C)c(O)c(C(C)(C)C)c2)cc(C(C)(C)C)c1O`, the Potency was “inactive”.
In the case of `Cc1ccc(C=O)cc1`, the Potency is reported as “inactive”.
With `C=CC(C)(C)O` the Potency was “inactive”.
For `CCC1(C)C(=O)N(Cl)C(=O)N1Cl` (stereo not given), the Potency was “inactive”.
With `CCN(CC)c1ccc(C=O)c(O)c1` the Potency was “inactive”.
In the case of `C/C(=C\c1ccc(C(=O)O)cc1)c1ccc2c(c1)C(C)(C)CCC2(C)C`, the Potency is reported as “inactive”.
For `CN1CCN(c2ccccc2/C=C2\SCCN(c3ccc(Cl)c(Cl)c3)C2=O)CC1`, the Potency was 12.3 µM (active).
For `C=Cc1ccncc1`, the Potency was “inactive”.
For `N#Cc1ccc(C/C(=N/NC(=O)Nc2ccc(OC(F)(F)F)cc2)c2cccc(C(F)(F)F)c2)cc1`, the Potency was “inactive”.
With `CC(=O)[C@]1(O)Cc2c(O)c3c(c(O)c2[C@@H](O[C@H]2C[C@H](N)[C@H](O)[C@H](C)O2)C1)C(=O)c1ccccc1C3=O` the Potency was 0.0756 µM (active).
For `O=c1[nH]cccc1O`, the Potency was “inactive”.
With `c1ccc2occc2c1` the Potency was “inactive”.
In the case of `Nc1ccc(Cl)c([N+](=O)[O-])c1`, the Potency is reported as “inactive”.
For `CC/C=C(\C)C=O`, the Potency was “inactive”.
With `COc1cccc(-c2ccc(/C=C\CN3CCCCCC3)cc2Cl)c1` the Potency was 43.4 µM (active).
In the case of `Cn1ccnc1`, the Potency is reported as “inactive”.
For `CCCCCCCCCCCCCCCCCCNC(=O)OC1CCN(C(=O)OC[C@H](COC(=O)N(Cc2cccc[n+]2CC)C(=O)c2ccccc2OC)OC)CC1`, the Potency was 9.52 µM (active).
With `CCn1c2ccccc2c2ccccc21` the Potency was “inactive”.
In the case of `O=C1OCc2ccccc21`, the Potency is reported as “inactive”.
In the case of `O=C1C=CC(=O)N1c1cccc(N2C(=O)C=CC2=O)c1`, the Potency is reported as 9.77 µM (active).
For `CCSCC`, the Potency was “inactive”.
For `Cc1c(Cl)c(=O)oc2cc(O)ccc12`, the Potency was 43.6 µM (active).
With `c1ccc(-c2ccccc2-c2ccccc2)cc1` the Potency was “inactive”.
For `Cc1cccc2c1ccc1ccccc12`, the Potency was “inactive”.
